# Sampled rows, rich in hits. Any-hit rate of the full collection: about 12%.
# Sfp PPTase inh: inhibitors of Bacillus subtilis Sfp phosphopantetheinyl transferase; Q9F4F7; Biochemical Sfp PPTase activity, qHTS; Potency, µM, for inactives: largest response in the series, negative = inhibition, usual class: inhibitors; 310,000 compounds, 3.5% hits; AID 1490;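 note: the enzyme is Sfp with the accession as filed and its product quenches rhodamine fluorescence; 0% = enzyme reaction without inhibitor and -100% = no enzyme wells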
#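 With Hepes-Na pH 7.6 buffer containing 10 mM MgCl2, Sfp (15 nM) modified BHQ-2-YbbR (12.5 uM) using rhodamine-CoA (5 uM). Two reads 30 minutes apart at 525/598 nm yielded each well's rate.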
# HP1b binding inh: HP1-beta chromodomain-methylated histone interaction inhibition | AlphaScreen HP1-beta / biotin-H3K9me3 peptide binding | Potency, µM (titrated, usually from 114 µM), for inactives: at the highest dose activity change, negative = inhibition, actives largely listed as inhibitors | 390,000 compounds, 0.56% hits; note: nearly all actives have a fitted effect of over 70% in size
#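 Compound inhibition of the preformed complex between 50 nM HP1-beta and 50 nM biotinylated H3K9me3 peptide was read by AlphaScreen. Buffer was PBS pH 7.4 with 0.01% Tween-20. Incubations ran 30 min at room temperature, with 10 ug/mL donor/acceptor beads.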
# G9a inh: G9a (human) methyltransferase inhibition; G9a H3K9 monomethylation, AlphaScreen, 2 h; Potency, µM (doses to about 102 µM), without a hit: at the top dose activity, negative = inhibition, hits mostly inhibitors; 350,000 compounds, 8.8% hits; AID 504332; note: % is set by controls: 0 for no effect and ±100 for the full control effect; nearly all actives have a fitted effect of over 75% in size
#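 Step 1: enzyme (final 20 nM) with compound, 15 min RT. Step 2: substrate peptide 500 nM and SAM 20 uM, 2 h RT. Step 3: anti-H3K9me1 antibody and AlphaScreen beads, 10 min, then plate read.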
# BAZ2B block: BAZ2B (human) inhibition. Q9UIF8. AlphaScreen BAZ2B-H3K14Ac peptide displacement. Potency, µM (titrated, usually from 114 µM), for inactives: at the highest dose activity change, negative = inhibition, hits mostly inhibitors. 360,000 compounds, 4.4% hits. AID 504333; note: % is set by controls: 0 for no effect and ±100 for the full control effect; nearly all actives have a fitted effect of over 60% in size
#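 AlphaScreen luminescence quantifies BAZ2B engagement of H3K14Ac peptide; the protein and biotinylated peptide are both at 50 nM final, buffer PBS pH 7.4 with 0.01% Tween-20, all steps at room temperature.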
# JMJD2A Tudor: blocks the human JMJD2A Tudor domain; 390,000 compounds, 4.4% hits; O75164; AlphaScreen JMJD2A-Tudor / H3K4me3 peptide binding; Potency, µM (top dose mostly 114 µM), for inactives: at the highest dose activity change, negative = inhibition, hits mostly inhibitors; AID 504339; note: % is set by controls: 0 for no effect and ±100 for the full control effect; nearly all actives have a fitted effect of over 50% in size
# Target sequence (O75164 whole entry, looked up, the tested form may be a part): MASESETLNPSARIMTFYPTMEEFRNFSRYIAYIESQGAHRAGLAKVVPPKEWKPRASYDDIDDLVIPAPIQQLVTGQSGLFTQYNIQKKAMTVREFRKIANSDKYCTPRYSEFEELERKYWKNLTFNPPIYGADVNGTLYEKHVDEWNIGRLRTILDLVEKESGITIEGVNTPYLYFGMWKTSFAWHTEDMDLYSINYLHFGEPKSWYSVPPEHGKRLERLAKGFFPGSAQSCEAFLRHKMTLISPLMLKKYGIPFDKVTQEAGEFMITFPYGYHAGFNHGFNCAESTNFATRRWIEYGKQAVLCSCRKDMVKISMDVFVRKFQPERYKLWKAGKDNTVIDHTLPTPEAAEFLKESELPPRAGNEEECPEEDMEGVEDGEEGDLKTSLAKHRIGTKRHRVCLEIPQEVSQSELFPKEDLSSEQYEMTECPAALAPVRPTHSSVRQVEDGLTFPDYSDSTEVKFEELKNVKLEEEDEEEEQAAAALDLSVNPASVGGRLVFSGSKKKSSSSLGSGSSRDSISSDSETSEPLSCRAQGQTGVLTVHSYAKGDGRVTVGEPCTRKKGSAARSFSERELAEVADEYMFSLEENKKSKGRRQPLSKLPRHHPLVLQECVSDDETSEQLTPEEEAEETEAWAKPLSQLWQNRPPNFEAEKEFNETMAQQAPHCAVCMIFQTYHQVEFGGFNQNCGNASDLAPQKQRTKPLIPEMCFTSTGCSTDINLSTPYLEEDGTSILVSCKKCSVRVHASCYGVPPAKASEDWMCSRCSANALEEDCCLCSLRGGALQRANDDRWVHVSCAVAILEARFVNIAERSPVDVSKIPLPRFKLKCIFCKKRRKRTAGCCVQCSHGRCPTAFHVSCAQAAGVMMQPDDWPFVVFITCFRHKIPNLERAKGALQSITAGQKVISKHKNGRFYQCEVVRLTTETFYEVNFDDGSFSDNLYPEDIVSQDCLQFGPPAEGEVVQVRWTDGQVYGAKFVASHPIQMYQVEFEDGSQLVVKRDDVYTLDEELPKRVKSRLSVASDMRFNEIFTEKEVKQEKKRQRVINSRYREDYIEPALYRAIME
# * = called active by the depositor; u = inconclusive; x = no result shown; [ ] = another dose, or the depositor's remark. Calls come from the whole dose curve; as a rule, active = well fitted curve in the direction sought with a large enough effect; inconclusive = small, poorly fitted or top-dose-only effect, or another doubt; inactive = no such curve, though single readings can be large; an effect the other way counts as inactive or inconclusive. Potency is the fitted concentration of half-maximal effect.
SMILES,Sfp PPTase inh,HP1b binding inh,G9a inh,BAZ2B block,JMJD2A Tudor
Fc1ccc(/C=C2\CCCC3=C2NC(=S)NC3c2ccc(F)cc2)cc1 (configuration not stated),45µM*,x,22µM*,u,x
CC(CNC(=O)CN(C)CC(=O)Nc1ccccc1Br)c1ccccc1 (configuration not stated),x,32%,45µM*,13%,5%
CNc1ccc(Br)cc(C(=O)/C=C/c2ccc(OC)cc2OC)c1=O,u,u,7.9µM*,32µM*,32µM*
NC(N)=NCCC[C@H](NC(=O)c1ccccc1)C(=O)Nc1ccc([N+](=O)[O-])cc1,4%,x,x,x,x
COc1cc(N)c2ncccc2c1Cl,x,16%[57 µM],x,x,-3%
Clc1ccc(Cn2cnc3ccccc32)cc1,13%,27%,7%[12.7 µM],-3%,-16%
COc1ccccc1CCC(=O)Nc1ccc(C)cc1Cl,7%,43%,-9%[59 µM],0%,2%
Cc1ccc(NC2=CC(=O)C(=O)c3ccccc32)cc1,-19%,-29%,u,40µM*,u
Cc1cc(C)c(S(=O)(=O)Nc2cccc(-c3cn4ccccc4n3)c2)c(C)c1,x,45%,-36%[59 µM],-28%,5µM*
O=C1C=C(c2cccc(Br)c2)C[C@@H](c2ccc(Cl)cc2)C1,x,56%,x,x,6%
CN1CCc2c(C#N)c(N3CCCCC3)nc(NCc3ccccc3)c2C1,u,-17%,40µM*,u,u
O=C(O)c1ccc(N[C@@H]2OC[C@@H](O)[C@@H](O)[C@@H]2O)cc1,-16%,x,-24%[12.7 µM],x,x
COc1cc(SC#N)ccc1N=Cc1c(C)[nH]n(-c2ccc(C)cc2C)c1=O,-11%,7%,13µM*,-38%,-28%
CCOc1cc(C(C(=O)NCC2CCCO2)N(C(=O)Cn2nnc3ccccc32)c2ccc(OC)c(OC)c2)ccc1O (configuration not stated),12%,21%,45µM*,-1%,13%
Cn1ccnc1Sc1cc(NCCCO)c([N+](=O)[O-])c2nonc12,u,3%,56µM*,-8%,-16%
O=C(NNC(=O)c1ccccc1-n1cccc1)c1ccc(Cl)cc1Cl,13%,37%,35%[0.501 µM],-35%,-15%
C/C(=N\N1C(=O)c2ccccc2NC1c1ccccc1)c1ccccc1O (configuration not stated),23%,46%,14%,-25%,-4%
C[C@@H]1CN([C@H](C)CO)C(=O)c2cc(NC(=O)Nc3ccc4c(c3)OCO4)ccc2O[C@H]1CN(C)Cc1ccncc1,x,13%,x,x,u
COC(=O)C1=C(C)NC(C)=C(C(=O)OC)C1c1ccc(-c2cc(Cl)ccc2Cl)o1,u,53%,18µM*,-5%,-12%
COc1ccc(NC(=O)n2ncc3c(C)cccc32)cc1,-5%,82%,49%,12%,36%
Nc1cccc(CN2CCCC2)c1,2%,43%,x,-11%,-24%
CCc1ccc(Nc2n[n+](-c3ccccc3)c(-c3ccc(OC)c(Br)c3)s2)cc1,-6%,19%,35µM*,u,-33%
O=C(CCCN1C(=O)/C(=C\c2cccs2)SC1=S)Nc1cccc(C(=O)O)c1,4%,-1%,u,-36%,u
Cc1cc(CNC(=O)c2ccc(C)c([N+](=O)[O-])c2)c2ccccc2n1,20%,22%,35µM*,-35%,-8%
Cc1cc(Br)ccc1OCCOCCN1CCCC1,-4%,2%,x,u,25µM*
Cc1ccc(NC(=O)Cn2c(=O)ccc3cc(S(=O)(=O)N4CCC(C)CC4)ccc32)c(C)c1,x,-4%[57 µM],-11%[59 µM],-4%,-12%
CC1(c2ccccc2)CC(C)(C)N2C(=O)/C(=C3\SC(=S)NC3=O)c3cccc1c32 (configuration not stated),-7%,14µM*,u,u,28µM*
C=CCNC(=O)c1cc([N+](=O)[O-])cc2c(=O)[nH]c(Nc3ccc(Cl)c(Cl)c3)nc12,28%,x,x,x,x

# Compound activity (PubChem)
